Data reported in PubChem BioAssay (NCATS).
Records with an inconclusive call do not appear. The source made the active and inactive calls. The call rests on the fitted dose curve; in most records, active means well fitted curve in the direction sought with a large enough effect; inconclusive means small, poorly fitted or top-dose-only effect, or another doubt; inactive means no such curve, though single readings can be large; an effect the other way counts as inactive or inconclusive.

Key:
[1] = Cell Viability - H-4-II-E (AID 543); further: on the % scale 0 is the no-effect control and ±100 the full control effect; nearly all actives have a fitted effect of over 35% in size
Procedure, shortened: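 Rat hepatoma H-4-II-E cells (1500/well) were plated, incubated 5 hr at 37 °C, then exposed to compounds for 40 hr at 37 °C. Cellular ATP was read by CellTiter-Glo luminescence; AC50 came from Hill-equation fits of concentration-response data.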

[2] = Cell Viability - SH-SY5Y (AID 544); conditions: SH-SY5Y neuroblastoma cell viability; viability change, negative = cytotoxic: at 92.2 µM (top of the series); further: nearly all actives have a fitted effect of over 55% in size
Procedure, shortened: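 Human neuroblastoma SH-SY5Y cells (1500/well) in complete medium were exposed to compounds for 40 hr at 37 °C; intracellular ATP was then quantified by CellTiter-Glo luminescence after 20 min at room temperature. AC50 came from Hill-equation concentration-response fits.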

[3] = Cell Viability - Renal Proximal Tubule (AID 545); further: nearly all actives have a fitted effect of over 40% in size
Procedure, shortened: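 Primary rat renal proximal tubule cells (1000/well) were treated with compounds for 40 hr at 37 °C in complete medium. Intracellular ATP was measured by CellTiter-Glo luminescence, and AC50 values came from Hill-equation fits of concentration-response data.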

[4] = Cell Viability - Mesenchymal (AID 546);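 further: cells exposed to compound for 40 hours before reading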
Procedure, shortened: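 Normal human renal glomerulus-derived kidney mesenchymal cells, 1000 per well in complete medium, were treated with compounds for 40 hr at 37 °C. Viability was read as intracellular ATP by CellTiter-Glo luminescence; AC50 values came from Hill-equation fits of qHTS concentration-response data.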

[5] = Cellular Toxicity (caspase-3) HepG2 (AID 654);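 further: cells exposed to compound for 16 hours before reading; 0% = DMSO alone and 100% = caspase signal from 100 µM tamoxifen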
Procedure, shortened: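 HepG2 cells (1500/well) in complete medium were treated with compounds for 16 hr at 37 °C. Caspase-3/7 activity was then read as luminescence from peptide-aminoluciferin cleavage. AC50 came from Hill fits, normalized to DMSO and 100 uM tamoxifen.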

[6] = Cellular Toxicity (caspase-3) HUV-EC-C (AID 656)
Procedure, shortened: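 HUV-EC-C endothelial cells, 1000/well, were pre-incubated 5 hr at 37°C, then exposed to compounds for 16 hr at 37°C. Caspase-Glo 3/7 luminescence was read after 20 min at room temperature. AC50 came from Hill fits, normalized to DMSO and 100 uM tamoxifen.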

[7] = Cellular Toxicity (caspase-3) SHSY5Y (AID 657)
Procedure, shortened: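 SH-SY5Y human neuroblastoma cells (1500/well) were treated with compounds for 16 h at 37 °C, then Caspase-Glo 3/7 luminescence was read after 1 h at room temperature. Data normalized to DMSO and 10 uM staurosporine; AC50 from Hill fits.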

[8] = Cellular Toxicity (caspase-3) BJ (AID 658);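 further: 0% = DMSO basal and 100% = 10 µM staurosporine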
Procedure, shortened: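 Luminescent aminoluciferin-substrate cleavage reports caspase 3/7 activity in normal human BJ fibroblasts after 16 hr compound exposure at 37 °C. Normalized to DMSO (basal) and 10 uM staurosporine (100%); AC50 from Hill fit of concentration-response.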

[9] = Cellular Toxicity (caspase-3) MRC-5 (AID 659);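 further: 0% = DMSO basal and 100% = 10 µM staurosporine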
Procedure, shortened: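 Luminescence from caspase-cleaved aminoluciferin substrate (Caspase-Glo 3/7, 1 hr RT) reports caspase 3/7 activity in MRC-5 lung fibroblasts after 16 hr compound exposure. Normalized to DMSO basal and 10 uM staurosporine as 100%; AC50 from Hill fits.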

[10] = Cellular Toxicity (caspase-3) Mesangial (AID 660); conditions: mesangial cells, normalized: DMSO 0%, 100 µM tamoxifen 100%; at 91.7 µM (top of the series);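 further: cells exposed to compound for 16 h before the caspase read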
Procedure, shortened: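 Human renal glomerular mesangial cells (1000/well) were treated with compounds for 16 h at 37 °C in complete medium, then caspase 3/7 activity was read by Caspase-Glo luminescence. Data were normalized to DMSO and 100 uM tamoxifen; AC50 from Hill fits.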

[11] = Cellular Toxicity (caspase-3) SK-N-SH (AID 661);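 further: 0% = DMSO basal and 100% = 10 µM staurosporine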
Procedure, shortened: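 SK-N-SH human neuroblastoma cells (1500/well) were treated with compounds for 16 hr at 37 °C in complete medium; caspase 3/7 activity was read by Caspase-Glo luminescence. AC50 came from Hill fits of data normalized to DMSO and 10 uM staurosporine.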

[12] = Cellular Toxicity (caspase-3) H-4-II-E (AID 663); conditions: H-4-II-E rat hepatoma, scaled: DMSO 0%, 100 µM tamoxifen 100%; at 92.2 µM (top of the series);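 further: cells exposed to compound for 16 hr before readout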
Procedure, shortened: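 Luminescence from caspase-cleaved aminoluciferin substrate, read 20 min after reagent addition, reports caspase 3/7 activation in rat H-4-II-E cells after 16 hr compound exposure. Normalized to DMSO (basal) and 100 uM tamoxifen (100%); AC50 from Hill fits.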

[13] = Cellular Toxicity (caspase-3) Hek293 (AID 664); conditions: HEK293 caspase-3 activation, DMSO = 0%, 100 µM tamoxifen = 100%; at 92.2 µM (top of the series);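 further: cells exposed to compound for 16 h at 37 °C before readout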
Procedure, shortened: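 HEK293 cells were exposed to compounds in complete medium for 16 hr at 37 °C, then caspase-3/7 activity was read by Caspase-Glo 3/7 luminescence after 20 min at room temperature. Data normalized to DMSO and 100 uM tamoxifen; AC50 from Hill fits.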

[14] = Cellular Toxicity (caspase-3) N2a (AID 665);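 further: compound exposure lasted 16 h at 37 °C before readout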
Procedure, shortened: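 Mouse N2a neuroblastoma cells (1500/well) were treated with compounds for 16 h at 37 °C, then caspase-3/7 activity was read by Caspase-Glo luminescence after 1 h at room temperature. Data were normalized to DMSO and 10 uM staurosporine; AC50 from Hill fits.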

[15] = Cellular Toxicity (caspase-3) NIH 3T3 (AID 666);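 further: 0% = DMSO basal and 100% = 100 µM tamoxifen stimulation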
Procedure, shortened: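 Mouse NIH 3T3 fibroblasts (1000 cells/well) were treated with compound for 16 hr at 37°C in complete medium; caspase-3/7 activity was read by Caspase-Glo luminescence. Normalized to DMSO and 100 uM tamoxifen; AC50 from Hill fits.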

[16] = Cellular Toxicity (caspase-3) Renal Proximal Tubule (AID 667); conditions: Potency: caspase-3 activation;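 further: cells exposed to compound for 16 hours at 37 °C before detection; 0% = DMSO basal and 100% = 10 µM staurosporine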
Procedure, shortened: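 Primary rat proximal tubule cells, 1000/well, 5 h plating at 37 °C, then compound 16 h at 37 °C. Caspase-Glo 3/7 reagent, 1 h RT, luminescence. Normalized to DMSO (basal) and 10 uM staurosporine (100%); Hill-fit AC50.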

[17] = molecular target: Cytochrome P450 3A4 (Homo sapiens) (UniProt P08684); assay: qHTS Assay for Activators of Cytochrome P450 3A4 (AID 885); further: nearly all actives have a fitted effect of over 65% in size
Sequence of Cytochrome P450 3A4 (Homo sapiens) (P08684 whole entry, looked up): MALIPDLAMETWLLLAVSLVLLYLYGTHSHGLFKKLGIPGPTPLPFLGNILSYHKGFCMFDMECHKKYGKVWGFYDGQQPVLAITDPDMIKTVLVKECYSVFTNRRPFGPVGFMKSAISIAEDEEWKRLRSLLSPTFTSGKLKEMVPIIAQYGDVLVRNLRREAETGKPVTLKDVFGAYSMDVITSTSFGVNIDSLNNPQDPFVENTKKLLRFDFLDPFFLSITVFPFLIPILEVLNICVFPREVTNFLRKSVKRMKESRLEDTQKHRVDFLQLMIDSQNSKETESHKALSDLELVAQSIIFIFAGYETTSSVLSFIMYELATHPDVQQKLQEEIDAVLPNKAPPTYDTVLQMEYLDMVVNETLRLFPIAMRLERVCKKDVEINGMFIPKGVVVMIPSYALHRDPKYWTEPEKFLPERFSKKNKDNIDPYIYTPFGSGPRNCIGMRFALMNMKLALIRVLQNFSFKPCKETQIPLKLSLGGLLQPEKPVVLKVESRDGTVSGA
Procedure, shortened: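 Human CYP3A4 (20 nM) with Luciferin-PPXE at 25 uM (its KM) in 200 mM KPO4; 10 min compound preincubation, then NADPH regeneration and 60 min reaction at RT. Luciferin read by luminescence; normalized to 57 uM ketoconazole full inhibition.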

[18] = Cell Viability - LYMP2-001 (AID 921);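 further: 0% = DMSO only and full inhibition = tetraoctylammonium bromide control wells; nearly all actives have a fitted effect of over 70% in size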
Procedure, shortened: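 Human lymphoblastoid cells (Coriell), 2500 per well, were preincubated 5 hr at 37 C, then exposed to compounds in complete medium for 24 hr at 37 C. Cellular ATP was read by CellTiter-Glo luminescence; AC50 from Hill fits of concentration-response data.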

[19] = molecular target: Cytochrome P450 3A4 (Homo sapiens) (UniProt P08684); assay: qHTS Assay for Inhibitors and Substrates of Cytochrome P450 3A4 (AID 884); further: on the % scale 0 is the no-effect control and ±100 the full control effect; nearly all actives have a fitted effect of over 50% in size
Procedure, shortened: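 20 nM human CYP3A4 with 25 uM Luciferin-PPXE (at KM) in 200 mM KPO4, preincubated 10 min with compound; NADPH regeneration started a 60 min RT reaction. Luciferin detected by luminescence, normalized to 57 uM ketoconazole as full inhibition.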

[20] = Cellular Toxicity (caspase-3) Jurkat (AID 655); conditions: Jurkat caspase-3 activation, luminescence; caspase-3 activation: at 92.2 µM (top of the series), DMSO = 0%, tamoxifen = 100%;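 further: cells exposed to compound for 16 h at 37 °C before reading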
Procedure, shortened: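 Jurkat cells (5000/well) in complete medium were treated with compounds for 16 hr at 37 °C, then Caspase-Glo 3/7 luminescence was read after 20 min at room temperature. Data normalized to DMSO (basal) and 100 uM tamoxifen (100%); AC50 from Hill fit.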

Oc1cccc(Nc2ccccc2)c1
inactive: Potency [1] | Potency [2] | Potency [3] | Potency [4] | Potency [5] | outcome [6] | outcome [7] | outcome [8] | outcome [9] | caspase-3 activation [10] -0.245% | outcome [11] | caspase-3 activation [12] -0.0797% | caspase-3 activation [13] -0.23% | outcome [14] | outcome [15] | Potency [16] | outcome [17] | Potency [18]

CCC(C)(C)C
inactive: Potency [1] | Potency [2] | Potency [3] | Potency [4] | Potency [5] | outcome [6] | outcome [7] | outcome [8] | outcome [9] | caspase-3 activation [10] 0.949% | outcome [11] | caspase-3 activation [12] -0.587% | caspase-3 activation [13] -1.96% | outcome [14] | outcome [15] | Potency [16] | Potency [19] | Potency [18]

Cc1ccc(CO)cc1
inactive: Potency [1] | Potency [2] | Potency [3] | Potency [4] | Potency [5] | outcome [6] | outcome [7] | outcome [8] | outcome [9] | caspase-3 activation [10] -1.48% | caspase-3 activation [12] 0.0936% | caspase-3 activation [13] 0.73% | outcome [14] | outcome [15] | Potency [16] | Potency [19] | Potency [18]

O=[N+]([O-])c1cccc(C(F)(F)F)c1
inactive: Potency [1] | Potency [2] | Potency [3] | Potency [4] | Potency [5] | caspase-3 activation [20] 0.763% | outcome [7] | outcome [9] | caspase-3 activation [10] -1.76% | outcome [11] | caspase-3 activation [12] -0.931% | caspase-3 activation [13] 0.383% | outcome [14] | outcome [15] | Potency [16] | Potency [19] | Potency [18]

Cc1c(N)cccc1[N+](=O)[O-]
inactive: Potency [1] | Potency [2] | Potency [3] | Potency [4] | Potency [5] | caspase-3 activation [20] 2.77% | outcome [7] | outcome [8] | caspase-3 activation [10] 0.18% | outcome [11] | caspase-3 activation [12] -0.123% | caspase-3 activation [13] 1.08% | outcome [14] | outcome [15] | Potency [16] | Potency [19] | Potency [18]

c1ccc(Nc2ccccc2)cc1
inactive: Potency [1] | Potency [2] | Potency [3] | Potency [4] | Potency [5] | caspase-3 activation [20] 1.36% | outcome [7] | outcome [8] | outcome [9] | caspase-3 activation [10] -0.717% | outcome [11] | caspase-3 activation [12] 0.361% | caspase-3 activation [13] -0.415% | outcome [14] | outcome [15] | Potency [16] | Potency [18]

CCCCCCCCC
inactive: Potency [1] | Potency [2] | Potency [3] | Potency [4] | Potency [5] | outcome [6] | outcome [7] | outcome [8] | outcome [9] | caspase-3 activation [10] -0.687% | outcome [11] | caspase-3 activation [12] 0.863% | caspase-3 activation [13] -2.1% | outcome [14] | outcome [15] | Potency [16] | Potency [19] | Potency [18]

Cc1ccc2cccnc2c1
inactive: Potency [1] | Potency [2] | Potency [3] | Potency [4] | Potency [5] | caspase-3 activation [20] -0.667% | outcome [7] | outcome [8] | outcome [9] | caspase-3 activation [10] 0.42% | outcome [11] | caspase-3 activation [12] -0.588% | caspase-3 activation [13] 5.55% | outcome [14] | outcome [15] | Potency [16] | Potency [18]

Cc1cccc(Br)c1
inactive: Potency [1] | Potency [2] | Potency [3] | Potency [4] | Potency [5] | outcome [6] | outcome [7] | outcome [8] | outcome [9] | caspase-3 activation [10] -0.167% | outcome [11] | caspase-3 activation [12] 0.836% | caspase-3 activation [13] -1.49% | outcome [14] | outcome [15] | Potency [16] | Potency [18]

Cc1ccc(Cl)cc1
inactive: Potency [1] | Potency [2] | Potency [3] | Potency [4] | Potency [5] | caspase-3 activation [20] 1.47% | outcome [7] | outcome [8] | outcome [9] | caspase-3 activation [10] 0.555% | outcome [11] | caspase-3 activation [12] 0.337% | caspase-3 activation [13] 0.748% | outcome [14] | outcome [15] | Potency [16] | Potency [19] | Potency [18]

O=C(Cl)c1c(Cl)cccc1Cl
inactive: Potency [1] | Potency [2] | Potency [3] | Potency [4] | Potency [5] | outcome [6] | outcome [7] | outcome [8] | outcome [9] | caspase-3 activation [10] -0.17% | outcome [11] | caspase-3 activation [12] 0.0127% | caspase-3 activation [13] 0.529% | outcome [14] | outcome [15] | Potency [16] | Potency [19] | Potency [18]

CCCCCCC=O
inactive: Potency [1] | Potency [2] | Potency [3] | Potency [4] | Potency [5] | caspase-3 activation [20] 0.767% | outcome [7] | outcome [8] | outcome [9] | caspase-3 activation [10] -0.687% | outcome [11] | caspase-3 activation [12] 1.06% | caspase-3 activation [13] -2.62% | outcome [14] | outcome [15] | Potency [16] | Potency [19] | Potency [18]

Clc1ccc(Cl)c(Cl)c1Cl
inactive: Potency [1] | Potency [2] | Potency [3] | Potency [4] | Potency [5] | caspase-3 activation [20] -1.65% | outcome [7] | outcome [9] | caspase-3 activation [10] -0.853% | outcome [11] | caspase-3 activation [12] -0.982% | caspase-3 activation [13] -1.37% | outcome [14] | outcome [15] | Potency [16] | Potency [19] | Potency [18]

O=C(O)c1cc(Cl)cc(Cl)c1
inactive: Potency [1] | Potency [2] | Potency [3] | Potency [4] | Potency [5] | caspase-3 activation [20] -1.52% | outcome [7] | outcome [8] | caspase-3 activation [10] -0.386% | outcome [11] | caspase-3 activation [12] -0.143% | caspase-3 activation [13] 1.27% | outcome [14] | outcome [15] | Potency [16] | Potency [19] | Potency [18]
